Reference: PubChem BioAssay (Tox21)
Records with an inconclusive call do not appear. Active and inactive are the calls of the source. Unless noted, calls come from the whole dose curve; as a rule, active = well fitted curve in the direction sought with a large enough effect in the repeat runs; inconclusive = weak or mixed curves; inactive = no such curve, though single readings can be large; an effect the other way counts as inactive or inconclusive.

Assays:
[1] = target: Estrogen receptor beta (Homo sapiens) (UniProt Q92731); assay: qHTS assay to identify small molecule agonists of the estrogen receptor beta (ER-beta) signaling pathway (AID 1259377; active = well fitted activation curve with a large enough effect in the signal ratio in the repeat runs, not every such curve was filed as active; the % refers to the signal ratio; note: potency is the fitted concentration of half-maximal effect)
Sequence of Estrogen receptor beta (Homo sapiens) (Q92731 whole entry, looked up): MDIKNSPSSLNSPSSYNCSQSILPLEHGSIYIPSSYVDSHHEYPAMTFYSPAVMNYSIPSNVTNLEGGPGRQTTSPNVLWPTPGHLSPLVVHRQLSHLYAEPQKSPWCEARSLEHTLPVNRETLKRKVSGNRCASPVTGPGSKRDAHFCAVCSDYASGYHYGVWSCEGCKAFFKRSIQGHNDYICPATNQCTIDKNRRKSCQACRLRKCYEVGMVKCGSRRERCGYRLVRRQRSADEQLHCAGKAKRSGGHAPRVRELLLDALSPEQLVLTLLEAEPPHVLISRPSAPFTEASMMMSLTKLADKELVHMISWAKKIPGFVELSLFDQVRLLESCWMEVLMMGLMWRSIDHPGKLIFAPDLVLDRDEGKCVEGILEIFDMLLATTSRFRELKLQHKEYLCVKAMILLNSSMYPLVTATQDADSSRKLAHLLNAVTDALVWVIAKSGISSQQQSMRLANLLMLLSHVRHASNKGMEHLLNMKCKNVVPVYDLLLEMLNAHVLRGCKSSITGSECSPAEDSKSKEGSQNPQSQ
Summary of the method: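 Reporter cells (HEK293T, ER-beta-UAS-bla) receive compounds or DMSO after a 6 hr pre-incubation. They then incubate 16 hr at 37C/5% CO2, and fluorescence from LiveBLAzer B/G substrate is measured after 2 hours at room temperature.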

[2] = qHTS assay to identify small molecule agonists of the androgen receptor (AR) signaling pathway in the presence of an antagonist - cell viability counter screen (AID 1259379); note: nearly all actives have a fitted effect of over 25% in size; note: potency is the fitted concentration of half-maximal effect;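 for activity change, negative = cytotoxicity: MDA-kb2 human breast cancer cells carrying an MMTV luciferase reporter; series mostly up to about 92 µM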
Summary of the method: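 Nilutamide-containing (3.0uM final) MDA-kb2 cultures, 3,000 cells/well, were treated with compounds across 15 concentrations. After 16 hr at 37C with no CO2, cell viability was determined by CellTiter-Fluor fluorescence in the luciferase assay wells.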

[3] = qHTS assay to identify small molecule agonists of the estrogen receptor beta (ER-beta) signaling pathway - cell viability counter screen (AID 1259380); note: nearly all actives have a fitted effect of over 30% in size; note: potency is the fitted concentration of half-maximal effect
Summary of the method: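 Steps: plate ER-beta-UAS-bla HEK293T cells, rest 6 hr; add compounds in DMSO; incubate 16 hr at 37C, 5% CO2; add FRET substrate 2 hr; add CellTiter-Glo, wait 30 min at room temperature; read luminescence.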

[4] = target: Androgen receptor (Homo sapiens) (UniProt P10275); assay: qHTS assay to identify small molecule agonists of the androgen receptor (AR) signaling pathway in the presence of an antagonist (AID 1259381; calls by dose curve; note: nearly all actives have a fitted effect of over 15% in size; note: potency is the fitted concentration of half-maximal effect)
Sequence of Androgen receptor (Homo sapiens) (P10275 whole entry, looked up): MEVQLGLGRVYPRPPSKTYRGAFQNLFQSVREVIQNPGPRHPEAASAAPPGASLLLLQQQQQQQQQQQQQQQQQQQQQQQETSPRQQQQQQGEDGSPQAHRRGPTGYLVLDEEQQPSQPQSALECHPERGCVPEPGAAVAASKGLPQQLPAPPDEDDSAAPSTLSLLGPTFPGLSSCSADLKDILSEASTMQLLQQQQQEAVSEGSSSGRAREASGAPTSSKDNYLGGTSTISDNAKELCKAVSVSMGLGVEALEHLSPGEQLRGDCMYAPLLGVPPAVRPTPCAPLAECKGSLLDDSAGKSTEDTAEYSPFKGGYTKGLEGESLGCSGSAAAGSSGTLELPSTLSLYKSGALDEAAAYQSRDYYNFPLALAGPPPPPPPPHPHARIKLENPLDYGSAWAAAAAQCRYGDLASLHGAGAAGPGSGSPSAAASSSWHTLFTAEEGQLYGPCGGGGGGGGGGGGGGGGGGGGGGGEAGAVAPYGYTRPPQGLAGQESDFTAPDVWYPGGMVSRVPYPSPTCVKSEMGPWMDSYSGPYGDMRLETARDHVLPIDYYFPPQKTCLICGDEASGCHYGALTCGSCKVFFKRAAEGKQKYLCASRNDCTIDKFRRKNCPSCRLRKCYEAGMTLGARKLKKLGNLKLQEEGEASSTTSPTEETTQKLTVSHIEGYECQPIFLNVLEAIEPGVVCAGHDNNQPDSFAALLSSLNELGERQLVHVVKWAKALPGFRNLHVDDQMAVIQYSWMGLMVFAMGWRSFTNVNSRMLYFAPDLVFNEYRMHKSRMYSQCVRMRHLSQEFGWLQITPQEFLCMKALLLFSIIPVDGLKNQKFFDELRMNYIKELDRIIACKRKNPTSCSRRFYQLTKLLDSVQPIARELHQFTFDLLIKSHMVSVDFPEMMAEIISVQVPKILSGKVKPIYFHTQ
Summary of the method: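 Reporter-gene luminescence from MDA-kb2 cells exposed 16hr at 37C (0% CO2) to 15-point compound titrations with 3.0uM final nilutamide as AR antagonist.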

[5] = target: Estrogen receptor (Homo sapiens) (UniProt P03372); assay: qHTS assay to identify small molecule agonists of the estrogen receptor alpha (ER-alpha) signaling pathway in the presence of an antagonist (AID 1259383; calls by dose curve; note: nearly all actives have a fitted effect of over 15% in size; note: potency is the fitted concentration of half-maximal effect; for activation: top concentration of the series differs between compounds)
Sequence of Estrogen receptor (Homo sapiens) (P03372 whole entry, looked up): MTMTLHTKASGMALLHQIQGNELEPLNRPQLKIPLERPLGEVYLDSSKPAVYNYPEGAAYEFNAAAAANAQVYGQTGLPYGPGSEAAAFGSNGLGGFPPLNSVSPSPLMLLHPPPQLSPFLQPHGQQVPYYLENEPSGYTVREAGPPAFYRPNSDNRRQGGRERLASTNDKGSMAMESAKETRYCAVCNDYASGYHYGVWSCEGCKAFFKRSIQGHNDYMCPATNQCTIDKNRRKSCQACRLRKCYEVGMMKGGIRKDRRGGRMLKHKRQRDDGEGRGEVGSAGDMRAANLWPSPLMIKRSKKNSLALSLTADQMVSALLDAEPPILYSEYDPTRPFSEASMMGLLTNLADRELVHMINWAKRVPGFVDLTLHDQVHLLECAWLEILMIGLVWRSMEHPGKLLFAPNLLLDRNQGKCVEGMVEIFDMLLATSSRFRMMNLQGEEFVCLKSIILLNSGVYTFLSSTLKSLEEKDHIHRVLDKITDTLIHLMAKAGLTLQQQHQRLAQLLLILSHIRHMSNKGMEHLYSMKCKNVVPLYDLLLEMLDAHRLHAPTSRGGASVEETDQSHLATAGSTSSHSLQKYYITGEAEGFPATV
Summary of the method: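 Readout was ERE-driven luciferase luminescence in VM7Luc4E2 cells, which express full-length ER-alpha endogenously. Compounds were tested at 15 concentrations for 22hr alongside 10.0nM ICI-182,780 (final concentration).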

[6] = qHTS assay to identify small molecule agonists or antagonists of the thyroid stimulating hormone receptor (TSHR) signaling pathway - wild type cell line counter screen (AID 1259384; calls by dose curve)
Summary of the method: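 Wild-type HEK293 cells were plated 18 h at 37 C/5% CO2, pin-dosed with compound plus Ro20-1724 medium, held 30 min at room temperature, then given cAMP-d2 and anti-cAMP-cryptate; fluorescence was read after 1 h. Fifteen concentrations, triplicate.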

[7] = target: Thyrotropin receptor (Homo sapiens) (UniProt P16473); assay: qHTS assay to identify small molecule antagonists of the thyroid stimulating hormone receptor (TSHR) signaling pathway (AID 1259385; calls by dose curve; note: nearly all actives have a fitted effect of over 20% in size; note: potency is the fitted concentration of half-maximal effect)
Sequence of Thyrotropin receptor (Homo sapiens) (P16473 whole entry, looked up): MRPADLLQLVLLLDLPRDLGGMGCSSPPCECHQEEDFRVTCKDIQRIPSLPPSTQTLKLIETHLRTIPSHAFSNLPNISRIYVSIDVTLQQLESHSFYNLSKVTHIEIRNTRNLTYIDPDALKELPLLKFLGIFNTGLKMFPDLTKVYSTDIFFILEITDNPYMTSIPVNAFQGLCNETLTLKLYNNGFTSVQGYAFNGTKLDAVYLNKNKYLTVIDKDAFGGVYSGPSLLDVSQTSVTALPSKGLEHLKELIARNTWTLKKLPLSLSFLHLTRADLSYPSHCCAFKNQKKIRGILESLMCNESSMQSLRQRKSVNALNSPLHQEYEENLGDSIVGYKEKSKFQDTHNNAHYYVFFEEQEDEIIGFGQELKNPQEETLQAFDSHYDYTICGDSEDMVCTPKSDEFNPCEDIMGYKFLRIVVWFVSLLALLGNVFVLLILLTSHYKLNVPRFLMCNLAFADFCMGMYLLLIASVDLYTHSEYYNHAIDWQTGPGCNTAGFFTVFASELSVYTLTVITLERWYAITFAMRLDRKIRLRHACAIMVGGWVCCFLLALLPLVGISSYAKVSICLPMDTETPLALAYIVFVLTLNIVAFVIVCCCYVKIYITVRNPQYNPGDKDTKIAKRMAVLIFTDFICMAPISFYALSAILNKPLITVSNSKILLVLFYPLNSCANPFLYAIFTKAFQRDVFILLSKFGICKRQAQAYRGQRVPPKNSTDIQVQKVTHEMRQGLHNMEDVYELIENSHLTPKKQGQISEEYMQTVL
Summary of the method: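 TSHR-HEK293 cells were plated and held 18 h at 37C/5% CO2, then given compound plus Ro20-1724 and stimulated with TSH at 1.5 ng/mL final. After 30 min at room temperature, cAMP was detected with cAMP-d2/anti-cAMP-cryptate (1 h) by fluorescence.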

[8] = qHTS assay to identify small molecule agonists of the estrogen receptor alpha (ER-alpha) signaling pathway in the presence of an antagonist - cell viability counter screen (AID 1259386);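 note: cells exposed to compounds for 22 h at 37 °C before the viability read; nearly all actives have a fitted effect of over 30% in size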; note: potency is the fitted concentration of half-maximal effect; for activity change, negative = cytotoxicity: series mostly up to about 92 µM
Summary of the method: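 In this counter screen, compound effects on VM7Luc4E2 viability were tested in the presence of the antagonist ICI-182,780 at 10.0nM final. Compounds were dosed at 15 concentrations, exposure lasted 22hr, and the CellTiter-Fluor signal was read.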

[9] = target: Estrogen receptor beta (Homo sapiens) (UniProt Q92731); assay: qHTS assay to identify small molecule antagonists of the estrogen receptor beta (ER-beta) signaling pathway (AID 1259378; active = well fitted inhibition curve with a large enough effect in the signal ratio in the repeat runs, not every such curve was filed as active; the % refers to the signal ratio; note: potency is the fitted concentration of half-maximal effect)
Summary of the method: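 ER-beta-UAS-bla HEK293T (GripTite) cells in 2% charcoal-stripped FBS medium were preincubated 6 hr at 37C, dosed with compound, then stimulated with 1 nM E2 (final) for 16 hr; beta-lactamase reporter read by B/G FRET fluorescence after 2 hr substrate loading.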

[10] = qHTS assay to identify small molecule antagonists of the estrogen receptor beta (ER-beta) signaling pathway - cell viability counter screen (AID 1259382); note: nearly all actives have a fitted effect of over 55% in size; note: potency is the fitted concentration of half-maximal effect; for activity change, negative = cytotoxicity: series mostly up to about 92 µM
Summary of the method: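 Viability is scored by CellTiter-Glo luminescence (30 min, room temperature) in ER-beta-UAS-bla HEK293T wells already read for reporter fluorescence. Compound exposure lasts 16 hr at 37C alongside 1nM 17-beta-estradiol in charcoal-stripped serum medium.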
% is set by controls: 0 for no effect and ±100 for the full control effect.

O=C(O)c1cn(C2CC2)c2cc(Cl)c(F)cc2c1=O
inactive: Potency [1] | Potency [2] | Potency [3] | Potency [4] | Potency [5] | Potency [6] | Potency [7] | Potency [8]

CC1=CC(=O)/C(=C(/C)O)C(=O)O1
inactive: Potency [1] | Potency [9] | Potency [2] | Potency [10] | Potency [5] | Potency [6] | Potency [7] | Potency [8]

CC(C)(C)C(=O)OCOP(=O)(COCCn1cnc2c(N)ncnc21)OCOC(=O)C(C)(C)C
inactive: Potency [1] | Potency [9] | Potency [10] | Potency [6] | Potency [7] | Potency [8]
active: Potency [3] 9.44 µM

CCCCCCCCC(CO)CCCCCC (stereo unspecified)
inactive: Potency [1] | Potency [9] | Potency [3] | Potency [5] | Potency [6] | Potency [7] | Potency [8]

Cc1ccc(C)o1
inactive: Potency [1] | Potency [9] | Potency [3] | Potency [6] | Potency [7]

CC(C)(Oc1ccc(Cl)cc1)C(=O)OCCCOC(=O)C(C)(C)Oc1ccc(Cl)cc1
active: Potency [7] 29.8 µM
inactive: Potency [1] | Potency [9] | Potency [3] | Potency [4] | Potency [10] | Potency [5] | Potency [6] | Potency [8]

CN(C)CCCNCCCN
inactive: Potency [1] | Potency [9] | Potency [2] | Potency [10] | Potency [5] | Potency [6] | Potency [7] | Potency [8]

CC[C@]12CCCN3CCc4c(n(c5ccccc45)C(=O)C1)[C@@H]32
inactive: Potency [1] | Potency [9] | Potency [6] | Potency [7] | Potency [8]
active: Potency [4] 29.8 µM

CC(C)CCCCCCOC(=O)c1ccc(C(=O)OCCCCCCC(C)C)c(C(=O)OCCCCCCC(C)C)c1
inactive: Potency [1] | Potency [9] | Potency [2] | Potency [10] | Potency [6] | Potency [7] | Potency [8]

CCC(=O)OC(C)(C)C1CC=C(C)CC1 (stereo unspecified)
inactive: Potency [1] | Potency [9] | Potency [3] | Potency [5] | Potency [6] | Potency [7] | Potency [8]

CC(=O)SCc1ccco1
inactive: Potency [1] | Potency [9] | Potency [3] | Potency [4] | Potency [10] | Potency [5] | Potency [6] | Potency [7] | Potency [8]

CC(O)C1CCCCC1 (stereo unspecified)
inactive: Potency [1] | Potency [9] | Potency [2] | Potency [10] | Potency [6] | Potency [7] | Potency [8]

Cc1ccc(C(N)=O)cc1N
inactive: Potency [1] | Potency [9] | Potency [3] | Potency [10] | Potency [5] | Potency [6] | Potency [7] | Potency [8]

CC1(C)CCC(C)(C)c2cc(NC(=O)c3ccc(C(=O)O)cc3)ccc21
inactive: Potency [1] | Potency [2] | Potency [7] | Potency [8]
active: Potency [9] 18.8 µM

CC(CN)CCCN (stereo unspecified)
inactive: Potency [1] | Potency [9] | Potency [2] | Potency [5] | Potency [6] | Potency [7] | Potency [8]

CC[C@H](C)[C@@H](C(=O)O)n1sc2ccccc2c1=O
active: Potency [3] 54.5 µM | Potency [10] 30.6 µM
inactive: Potency [1] | Potency [2] | Potency [5] | Potency [6] | Potency [7] | Potency [8]

CCCCCc1ccc(N)cc1
inactive: Potency [1] | Potency [9] | Potency [2] | Potency [10] | Potency [5] | Potency [6] | Potency [7] | Potency [8]

CC(=O)N(CC(=O)N(C)C)c1ccccc1
inactive: Potency [1] | Potency [9] | Potency [10] | Potency [5] | Potency [7] | Potency [8]

CCN(CC)C(C)=O
inactive: Potency [1] | Potency [9] | Potency [10] | Potency [6] | Potency [7] | Potency [8]

CCOc1cc(OCC)c(C(=O)CCC(=O)O)cc1OCC
inactive: Potency [1] | Potency [9] | Potency [2] | Potency [5] | Potency [8]

CCCCCCCCCCCCCCCCCBr
inactive: activation [1] -3.04% [at 19 µM] | activity, negative = inhibition [9] 11.4% [at 19 µM] | activity change, negative = cytotoxicity [2] 4.41% [at 19 µM] | activity change, negative = cytotoxicity [10] -6.31% [at 19 µM] | activity change, negative = cytotoxicity [8] 0.889% [at 19 µM]

N=C(N=C(N)N)N1CCOCC1
inactive: Potency [1] | Potency [9] | Potency [2] | Potency [5] | Potency [6] | Potency [8]

S=C(S)NCCNC(=S)S
inactive: Potency [9] | Potency [2] | Potency [3] | Potency [10] | Potency [6] | Potency [7] | Potency [8]

Cc1nc2ccccc2n1Cc1ccc(Cl)cc1
inactive: Potency [1] | Potency [10] | Potency [5]
active: Potency [2] 4.22 µM | Potency [8] 13.3 µM

O=C(O)C1CCC(C(=O)O)CC1 (stereo unspecified)
inactive: Potency [9] | Potency [2] | Potency [3] | Potency [10] | Potency [5] | Potency [6] | Potency [7] | Potency [8]

O=C(O)COC(=O)Cc1ccccc1Nc1c(Cl)cccc1Cl
inactive: Potency [1] | Potency [2] | Potency [4] | Potency [5] | Potency [6] | Potency [7] | Potency [8]

COc1ccc(OC)c(OC)c1
inactive: Potency [9] | Potency [2] | Potency [3] | Potency [10] | Potency [5] | Potency [6] | Potency [7] | Potency [8]

Cc1ccc2c(ccc3ccccc32)c1
inactive: Potency [1] | Potency [2] | Potency [3] | Potency [10] | Potency [5] | Potency [8]

Cc1cc(CC(=O)O)c(C)n1-c1ccc(Cl)cc1
inactive: Potency [1] | Potency [2] | Potency [6] | Potency [7] | Potency [8]
active: Potency [3] 10.6 µM

Oc1ccc(Sc2ccc(O)cc2)cc1
inactive: Potency [10] | Potency [6] | Potency [8]
active: Potency [1] 6.42 µM | Potency [5] 14.4 µM

Cn1c(NCCN(CCO)CCCc2ccc([N+](=O)[O-])cc2)cc(=O)n(C)c1=O
inactive: Potency [9] | Potency [2] | Potency [3] | Potency [10] | Potency [6] | Potency [7] | Potency [8]
